Screens as filed in PubChem.
The list is not random: actives were taken first. Their share in the collection is about 8.5%.
FBPA coupling cs: counter-screen for Giardia aldolase inhibitors: coupling enzyme system; activity change, negative = inhibition, % at 58.2 µM, hits read low; coupling enzyme system counterscreen, AmpLite Red fluorescence; 290,000 compounds, 0.67% hits; in the data active = activity change below about -30%
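Counterscreen of the coupled detection system alone, without aldolase: glyceraldehyde-3-phosphate coupling enzymes plus AmpLite Red readout. Compounds at 57.5 uM final, 10 min RT preincubation, 20 min RT reaction, fluorescence 525/598 nm.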
NPSR antag: antagonists of human neuropeptide S receptor cAMP signaling; CHO-NPSR cells, cAMP TR-FRET, antagonist mode; Potency, µM (titrated, usually from 38.3 µM), inactives show at the top dose activity change, negative = inhibition, usual class: inhibitors; 220,000 compounds, 1% hits; AID 1461; note: potency is the fitted concentration of half-maximal effect; nearly all actives have a fitted effect of over 50% in size
ALDH1A1 block: inhibitors of human aldehyde dehydrogenase 1A1 | P00352 | Purified ALDH1A1, NADH fluorescence, propionaldehyde substrate | Potency, µM (titrated, usually from 75.3 µM), inactives show at the highest dose activity, negative = inhibition, actives largely listed as inhibitors | 220,000 compounds, 7.3% hits | AID 1030; active = well fitted inhibition curve with a large enough effect, not every such curve was filed as active; inconclusive = small, poorly fitted or top-dose-only effect, or another doubt; inactive = no such curve, though single readings can be large or run the other way;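 note: potency is the fitted concentration of half-maximal effect; plate controls were no enzyme wells and a reference inhibitor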
Target sequence (P00352 whole entry, looked up): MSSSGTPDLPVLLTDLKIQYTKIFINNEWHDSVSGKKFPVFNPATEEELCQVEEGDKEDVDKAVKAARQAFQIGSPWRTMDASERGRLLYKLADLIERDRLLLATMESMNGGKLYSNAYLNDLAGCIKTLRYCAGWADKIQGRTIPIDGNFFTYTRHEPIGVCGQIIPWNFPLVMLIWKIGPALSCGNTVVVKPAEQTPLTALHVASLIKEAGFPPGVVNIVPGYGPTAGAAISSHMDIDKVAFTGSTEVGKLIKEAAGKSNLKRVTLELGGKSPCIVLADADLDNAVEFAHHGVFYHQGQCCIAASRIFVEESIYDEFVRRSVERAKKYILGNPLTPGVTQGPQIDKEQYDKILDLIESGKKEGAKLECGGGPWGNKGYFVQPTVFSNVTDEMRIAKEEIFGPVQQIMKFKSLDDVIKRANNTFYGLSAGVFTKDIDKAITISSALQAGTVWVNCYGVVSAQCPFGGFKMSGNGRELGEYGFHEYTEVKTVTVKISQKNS
Sfp inh: inhibitors of Bacillus subtilis Sfp phosphopantetheinyl transferase | Biochemical Sfp PPTase activity, qHTS | Potency, µM, without a hit: largest response in the series, negative = inhibition, usual class: inhibitors | 310,000 compounds, 3.5% hits | AID 1490;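 note: the enzyme is Sfp with the accession as filed and its product quenches rhodamine fluorescence; potency is the fitted concentration of half-maximal effect; 0% = enzyme reaction without inhibitor and -100% = no enzyme wells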
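After 15 min at room temperature with compound, 15 nM Sfp received 5 uM rhodamine-CoA plus 12.5 uM BHQ-2-ybbR (50 mM Hepes pH 7.6, 10 mM MgCl2). Rate came from the fluorescence difference over 30 min, ex 525/em 598 nm.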
GoLoco inh red: inhibitors of human Gai1-RGS12 GoLoco interaction (red fluorophore); P63096; 230,000 compounds, 0.44% hits; Potency, µM (top dose mostly 61.6 µM), inactives show at the highest dose activity, negative = inhibition, actives largely listed as inhibitors; Gai1:RGS12 GoLoco peptide FP, rhodamine, 10 min; active = well fitted inhibition curve with a large enough effect, not every such curve was filed as active; inactive = no such curve, though single readings can be large or run the other way; note: potency is the fitted concentration of half-maximal effect; nearly all actives have a fitted effect of over 30% in size
JMJD2E inh: blocks human JMJD2E demethylase activity. B2RXH2. JMJD2E catalytic domain, FDH-coupled NADH fluorescence (FDH is formaldehyde dehydrogenase). Potency, µM (titrated, usually from 57.1 µM), for inactives: top-dose activity change, negative = inhibition, usual class: inhibitors. 230,000 compounds, 1.6% hits. AID 2147; active = well fitted inhibition curve with a large enough effect, not every such curve was filed as active; inconclusive = small, poorly fitted or top-dose-only effect, or another doubt; inactive = no such curve, though single readings can be large or run the other way;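 note: potency is the fitted concentration of half-maximal effect; 0% = wells with enzyme and -100% = buffer wells without enzyme; nearly all actives have a fitted effect of over 50% in size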
Active calls of the source: *; ? = inconclusive; nt = no result given; [ ] = another dose, or the depositor's remark. Unless noted, calls come from the whole dose curve; as a rule, active = well fitted curve in the direction sought with a large enough effect; inconclusive = small, poorly fitted or top-dose-only effect, or another doubt; inactive = no such curve, though single readings can be large; an effect the other way counts as inactive or inconclusive. Unless noted, % is set by controls: 0 for no effect and ±100 for the full control effect.

SMILES	FBPA coupling cs	NPSR antag	ALDH1A1 block	Sfp inh	GoLoco inh red	JMJD2E inh
CCOC(=O)c1cc(-c2csc(Nc3c(C)cc(C)cc3C)n2)on1	3.5	3.9%	14.1µM*	?	5.1%	-14.6%
O=C(CN1C(=O)C2CC=CCC2C1=O)Nc1ccc(S(=O)(=O)Nc2ncccn2)cc1 (configuration not stated)	1.1	17.2%	nt	17.4%	-3.7%	7.6%
C/C(=N\Nc1nc(-c2ccc(C)cc2C)cs1)c1cc2ccccc2oc1=O	-5.4	-28.3%	?	39.8µM*	55.7%	-4.1%
O=C(NC1CC1)c1ccc2c(Cl)c3c(nc2c1)CCCC3	0.8	-4.8%	?	8.2%	5.0%	7.3%
Cc1ccc(-n2c(=S)[nH]c3c(oc4ccccc43)c2=O)cc1C	1.9	?	?	-14.1%	nt	-1.1%
Cc1ccn2c(-c3n[nH]c(=S)n3C)c(C)nc2c1	3.7	0.4%	?	?	-18.3%	?
CCOC(=O)c1c(NC(=O)COC)sc2c1CCCC2	3.8	-7.3%[46.1 µM]	?	6.8%	5.4%	?
COc1ccc(C2=Nn3c(nnc3-c3ccc(OC)cc3OC)SC2)c(OC)c1	1.0	nt	nt	4.9%	nt	nt
COc1ccc(CN2CCC(N3CC(C)OC(C)C3)CC2)c(OC)c1OC (configuration not stated)	-1.3	nt	nt	56.2µM*	nt	nt
CC(=O)Nc1c(O)nc(SCC(=O)Nc2cccc(C)c2)[nH]c1=O	7.6	4.0%[46.1 µM]	-6.6%	-9.3%	1.9%	-1.2%
COc1cccc(Cn2c(=O)cnc3cnc(N4CCOCC4)nc32)c1	0.6	nt	?	2.1%	27.5%	nt
CC(Oc1ccc(C(=O)c2ccccc2)cc1)C(=O)Nc1ccc(S(N)(=O)=O)cc1 (configuration not stated)	0.5	-4.0%	10µM*	12.6%	-2.0%	0.3%
CCC1SC2=NC(C)=C(C(=O)OCC(C)C)C(/C=C/c3ccccc3OC)N2C1=O (configuration not stated)	1.6	-21.5%[46.1 µM]	-10.7%	-2.1%	5.1%	-8.1%
CC(=O)Nc1ccc(NC2=C(Cl)C(=O)c3ccccc3C2=O)cc1	-1.3	10µM*	?	-3.6%	3.5%	-25.0%
COc1ccc(S(=O)(=O)Nc2nnc(Cc3ccc(OC)c(OC)c3)s2)cc1	17.9	3.6%	2.3%	50.1µM*	44.8%	-7.5%
CC1CC(C)CN(C2CCCCC2NS(=O)(=O)c2ccc(Cl)cc2)C1 (configuration not stated)	2.1	nt	nt	13.6%	nt	nt
CC(C)=C1C2CCC1C1C(=O)N(c3ccc4c(c3)OCO4)C(=O)C21 (configuration not stated)	-1.5	3.8%	-4.3%	4.4%	-3.7%	5.7%
O=C(NC1CCCCC1)Oc1cc2oc(=O)sc2cc1Br	2.1	-8.6%	nt	15.8µM*	-14.5%	-15.4%
Cc1c(Cc2ccccc2)sc(NC(=O)C(C)(C)C)c1C(N)=O	-7.0	-45.4%	8.91µM*	20µM*	38.0%	-9.8%
Cn1cc(CNC(=O)C23CC4CC(CC(C4)C2)C3)cn1	-1.1	-7.6%[46.1 µM]	5.01µM*	2.4%	-8.0%	5.7%
Cc1sc2nc3c4ccccc4c(NCc4ccco4)nn3c(=O)c2c1C	0.2	?	?	17.8µM*	26.3%	?
CC1CCC(C(C)C)C(OP(=O)(c2ccc(N(C)C)cc2)C(O)c2cccnc2)C1 (configuration not stated)	1.0	-28.3%	-1.7%	15.0%	7.2%	4.5%
CCc1nc2sc3c(=O)[nH]cnc3c2c2c1CSC(C)(C)C2	4.1	-3.0%	nt	44.7µM*	-4.9%	?
O=S(=O)(Nc1nc2c(s1)CCCC2)c1ccc(F)cc1	-0.4	-14.3%[46.1 µM]	?	16.6%	-1.7%	-1.4%
Clc1ncnc2scc(C3COc4ccccc4O3)c12 (configuration not stated)	-0.1	?	17.8µM*	-27.1%	16.6%	-2.5%
SMILES	FBPA coupling cs	NPSR antag	ALDH1A1 block	Sfp inh	GoLoco inh red	JMJD2E inh
CC(=O)OCCCNc1cc(Sc2ccc(Cl)cc2)c2nonc2c1[N+](=O)[O-]	-49.1*	?	?	50.1µM*	0.5%	-7.2%
c1ccc(C2[C@H]3CN(Cc4cccnc4)[C@H](c4ccccc4)C34CC2(c2ccccc2)C4)cc1 (some centres not stated)	-0.5	-54.6%	?	?	39.2%	-10.7%
CCOC(=O)Cn1c(=O)n(Cc2ccco2)c(=O)c2ccc(C(=O)NCCc3ccccc3)cc21	-3.8	?	3.98µM*	56.2µM*	-16.2%	?
Cn1c(=O)[nH]c(=O)c2c1nc(SCCO)n2CC(O)COc1ccccc1 (configuration not stated)	-5.6	3.6%	3.5%	5.01µM*	6.2%	4.9%
COn1c(C)c(C(C)=O)c2c3nonc3ccc21	-47.2*	8.0%[46.1 µM]	?	-24.2%	-18.6%	?
O=C(NCC12CC3CC(CC(C3)C1)C2)c1nn2cccnc2c1Cl	5.3	-16.3%[46.1 µM]	15.8µM*	?	8.0%	5.4%
COc1ccc(/C=C2\Oc3cc(OCC(=O)N4CCC(C(=O)O)CC4)ccc3C2=O)c(OC)c1	1.0	nt	nt	-15.6%	nt	nt
COc1ccc(NC(=O)C2CCN(S(=O)(=O)c3ccc4c(c3)NC(=O)CO4)CC2)cc1	nt	nt	nt	1.3%	nt	nt
COC(=O)CCC/C=C1/SCC(NC(=O)c2ccccc2)C1O (configuration not stated)	-3.5	-5.4%[46.1 µM]	?	-11.1%	-4.6%	-5.9%
CC1(c2cccc(Br)c2)NC(=O)N(CC(=O)Nc2ccc(F)cc2)C1=O (configuration not stated)	1.5	nt	nt	-6.2%	nt	nt
C=CC1=C2C=C(C3CC3)N(CCCCO)C=C2C(=O)C(C)(OC(=O)c2ccco2)C1=O (configuration not stated)	-42.4*	nt	1.5%[13.5 µM]	9.7%	-12.6%[14.2 µM]	?
Nc1ccc2nc(-c3ccc(-c4nc5ccc(N)cc5[nH]4)cc3)[nH]c2c1	-1.3	nt	nt	-5.7%	nt	nt
COc1ccc(/C=C/C2=CC(C)(C)NC(=S)N2)cc1OC	0.7	-8.3%	7.94µM*	13.3%	-5.9%	-6.5%
CCCCCCCCCC(=O)O	nt	nt	1.3%	nt	11.1%	nt
COc1ccc(NC(=S)N(Cc2ccc(N(C)C)cc2)Cc2ccco2)cc1	-0.5	-27.7%	11.2µM*	-6.7%	-7.0%	2.3%
CCc1nnc(NS(=O)(=O)c2ccc(NC(=O)c3ccccc3O)cc2)s1	-3.0	nt	nt	4.1%	nt	nt
Cc1ccc(Sc2ncccc2C(=O)N(C)Cc2cccs2)c(C)c1	-4.3	nt	nt	-2.1%	nt	nt
COc1cc(OC)c(OC)cc1/C=N/NC(=O)c1ccc2nc[nH]c2c1	-0.5	43.3%	-1.1%	7.7%	13.8%	?
N#Cc1c(C(F)(F)F)cc(-c2cccs2)nc1SCc1ccc(Cl)nc1	-2.4	-5.3%[46.1 µM]	?	22.4µM*	1.8%	?
Cc1c(Cl)cccc1NC(=S)N1CCC(C(N)=O)(N2CCCCC2)CC1	0.4	-9.7%	-11.6%	-0.6%	10.4%	13.8%
O=C(O)/C=C/C(=O)NCCc1ccccc1	1.9	14.2%	-16.1%	6.1%	4.7%	15.5%
CN1C(=S)SC2CS(=O)(=O)CC21 (configuration not stated)	-1.8	14.4%	nt	10.8%	3.3%	-1.0%
CCCCCn1c(=O)[nH]c2cc(C(=O)NCc3ccccn3)ccc2c1=O	2.8	-11.5%	12.6µM*	-4.9%	3.3%	?
